# The list is not random: actives were taken first. Their share in the collection is about 4.9%.
# HSP90 inh: HSP90 refolding inhibition in rabbit reticulocyte lysate | inhibition, % at 5.6 µM | AID 1789 | luciferase refolding luminescence, 3 h | actives 0.91% (n = 290,000);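 active = inhibition above the screen-wide mean plus 3 SD, computed separately per campaign, cut at about 16% in these data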;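 note: 0% = DMSO wells and 100% = 60 µM geldanamycin wells; inhibitors lower the luminescence because luciferase stays unfolded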
# Platelet DG rel: modulates dense granule release in human platelets; AID 1663; actives 0.22% (n = 300,000); inhibition, %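 (compounds screened at 7.5 µM in platelet-rich plasma)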; human platelet-rich plasma, SFLLRN dense granule ATP release, luminescence;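 active = mean replicate score, as percent of positive control, at or above 50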
# dFosB act-1: enhances mouse delta FosB homodimer DNA binding; purified delta FosB, TAMRA-CDK5 oligo fluorescence polarization; percent of positive-control signal above neutral wells; activation, % at 25 µM; actives 0.99% (n = 340,000); P13346;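 active = mean activation above about 17%, with every replicate also reaching it, limit read from the data, passing the limit was not always enough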
# Target sequence (P13346 whole entry, looked up): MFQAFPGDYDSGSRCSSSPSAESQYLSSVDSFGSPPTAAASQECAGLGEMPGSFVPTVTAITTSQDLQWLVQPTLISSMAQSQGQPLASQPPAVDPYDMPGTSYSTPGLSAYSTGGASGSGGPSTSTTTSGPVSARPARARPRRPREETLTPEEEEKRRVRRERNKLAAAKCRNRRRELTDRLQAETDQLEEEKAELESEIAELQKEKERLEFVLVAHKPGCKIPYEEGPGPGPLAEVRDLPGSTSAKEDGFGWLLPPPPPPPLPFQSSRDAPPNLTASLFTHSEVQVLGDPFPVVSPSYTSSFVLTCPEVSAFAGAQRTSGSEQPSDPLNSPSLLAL
# HSF1 activator: increases HSF-1 driven luciferase reporter signal; NIH3T3-HGL HSF-1 luciferase reporter, MG132, 8 h; 100% = twice DMSO control signal; activation, % at 9 µM; actives 1.7% (n = 300,000); AID 504408;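 active = mean replicate activation of at least 50% with a set share of replicates each reaching 50%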;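 note: 0% = median of the neutral control wells and 100% = twice that signal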
# HSF1 inh: HSF1 inhibition; NIH3T3-HGL HSE-luciferase, MG132-induced, luminescence 8 h; active compounds read low; activity change, negative = inhibition, % at 7.5 µM (by protocol); actives 0.77% (n = 300,000); AID 2098;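 active = more than half of replicate wells show activity change below -50%, luminescence cut by over half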;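 note: luciferase reports HSF-1 transcriptional activity via heat shock element; 0% = median of DMSO wells and -100% = zero luminescence signal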
# MPTP block: permeability transition pore inhibition; isolated mouse mitochondria, Ca2+ swelling absorbance, 30 min; inhibition, % at 10 µM; actives 1.4% (n = 360,000); AID 602449;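 active = inhibition of 50% or more, scaled per plate between neutral and stimulator controls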;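 note: 0% = DMSO wells given calcium and 100% = 1 mM EGTA wells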
# dFosB act-2: delta FosB (mouse) homodimer activation | shares compounds with dFosB act-1 | activation, % at 24.9 µM | purified delta FosB, TAMRA-CDK5 oligo fluorescence polarization; normalised: neutral wells 0, positive control 100 | 2,400 tested, under 10 active;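 active = highest replicate activation at or above 34% and every replicate reaching that threshold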;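 note: higher polarization means more probe DNA bound by delta FosB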
# Starred values were filed as active, the others as inactive; ? = inconclusive; . = not tested or not shown.
SMILES,HSP90 inh,Platelet DG rel,dFosB act-1,HSF1 activator,HSF1 inh,MPTP block,dFosB act-2
O=C(OCN1C(=O)c2ccccc2C1=O)c1cc(S(=O)(=O)N2CCOCC2)ccc1F,.,.,2,.,.,0,.
CN(C)CCN(C(=O)CN1C(=O)c2ccccc2C1=O)c1nc2cc3c(cc2s1)OCO3,2,-27,38*,5,-1,0,4
Cc1cccc(C)c1NC(=O)C(c1ccccc1)N1CCN(C/C=C/c2ccccc2)CC1 (configuration not stated),.,.,.,.,.,0,.
CCOC(=O)c1nn(-c2ccccc2)c(=O)cc1OCC(=O)Nc1cc(C)ccc1OC,.,7,23*,-9,-1,2,5
O=C(CSc1nc2c([nH]c3ccccc32)c(=O)n1-c1cccc(Cl)c1)N1CCOCC1,4,2,55*,12,-1,-1,4
CC(=O)c1cccc(CN2CCC(C(=O)Nc3ccc(-c4cccc(C)c4)cc3)CC2)c1,0,-4,-1,3,4,2,.
CCCCn1c(SCC(=O)c2ccc(OC)c(OC)c2)nc2cc(S(N)(=O)=O)ccc21,1,2,23*,9,0,2,0
COc1ccc(NC(=O)Cn2nnc(C(=O)Nc3ccc(F)c(Cl)c3)c2N)cc1,0,-1,32*,9,-3,1,4
NC(N)=NC(=O)c1nc(Cl)c(N2CCCCCC2)nc1N,.,.,26*,.,.,23,5
Cc1ccc(/C=C2\SC(=S)N(CCC(=O)NNC(=O)c3cccc(O)c3)C2=O)cc1,1,9,?,3,0,3,.
COc1ccc(CCNC(=O)C(=O)NCc2ccc(Cl)cc2)cc1OC,0,0,43*,-2,-4,-1,-5
Cc1ccc2cc3cc(C(=O)NCc4ccc5c(c4)OCO5)oc3nc2c1,0,1,56*,16,-5,-2,3
COc1ccc(NC(=O)Nc2nnc(Cc3ccccc3)s2)cc1,2,-1,-1,35,-1,2,.
COc1ccccc1N1CCN(C2=Nc3cccc4cccc2c34)CC1,3,-4,26*,-3,0,-1,0
COc1cc(/C=C/C(=O)OCC(=O)NCc2ccco2)ccc1O,.,10,3,-5,-2,0,.
O=C(COC(=O)c1n[nH]c(=O)c2ccccc12)NC1CCCCC1,.,.,50*,.,.,-3,1
COc1cccc(-c2nnn(CC(=O)Nc3cc(OC)c(NC(=O)c4ccco4)cc3OC)n2)c1,-1,-5,17*,6,7,-5,0
CCN(CC)CCNC(=S)Nc1ccc2nc(N3CCN(C)CC3)cc(C)c2c1,-3,-5,24*,-1,-5,-2,0
O=C(CSc1nc(-c2cccs2)nc2ccccc12)NC1CCS(=O)(=O)C1 (configuration not stated),.,.,34*,.,.,-3,-3
Cc1cc(OC(C)C(=O)N(Cc2ccco2)C2CCS(=O)(=O)C2)ccc1Cl (configuration not stated),-1,5,-14,-6,-2,-1,.
Cc1cc(C)c(NC(=O)CS(=O)CC(=O)Nc2ccc(F)cc2F)c(C)c1 (configuration not stated),-1,10,23*,3,-2,0,1
CC(=O)c1ccc(NC(=O)c2ccc(COc3ccccc3[N+](=O)[O-])o2)cc1,2,8,27*,11,-1,-2,2
COC(=O)c1ccccc1NC(=O)CSc1nnnn1-c1ccc(C)cc1C,-3,8,31*,-3,-4,3,1
Cc1cc2ccccc2c(=O)n1CC(=O)Nc1ccc2c(c1)OCCO2,-1,1,19*,2,-7,-4,0
O=C(CCCl)Nc1nnc(SCC(=O)NC2CCCC2)s1,-1,-10,20*,-7,-4,-1,0
O=C1O[C@@H](c2ccccc2)C[C@@H](O)[C@H](O)CCCCc2ccccc21,.,.,.,.,.,0,.
COc1cccc(Cn2cnc3c(NS(=O)(=O)c4ccc(Cl)cc4Cl)c(C)c(C)cc32)c1,-2,2,2,22,-10,-1,.
Cc1ccccc1NC(=O)CSc1nc(N)c(C#N)c(-c2cccs2)c1C#N,-2,-3,61*,16,5,5,3
